Source: PubChem BioAssay
TRPM1 prom inh: reduces MITF-dependent TRPM1 promoter luciferase signal. SK-MEL-5 TRPM1 promoter luciferase, 24 h. inhibition, % at 12.5 µM. hit rate 0.83% among 330,000;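 active means mean inhibition across replicates of 60% or more, whatever share of single replicates reaches that level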
CHOP inhibitor: CHOP inhibition in unfolded protein response | CHO-K1 CHOP-promoter luciferase, tunicamycin-induced, 15-18 h | inhibition, % at 10 µM | hit rate 3.8% among 220,000 | AID 2732;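 active means compounds that reduced the stress-induced luciferase reporter signal by more than about 70% of percent inhibition, limit read from the data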;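 further: 0% = tunicamycin plus vehicle and 100% = wells without tunicamycin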
CF NFkB inh: inhibitors of cystic fibrosis induced NF-kB | KKLEB NF-kB-GFP reporter, PAF-induced, GFP fluorescence overnight | inhibition, % at 5 µM | hit rate 0.86% among 360,000 | AID 588850;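 active means at least 50% inhibition at 5 µM, scaled per plate between neutral and stimulator controls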;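 further: PAF is a Pseudomonas aeruginosa culture filtrate used as stimulus; plate controls were PAF-stimulated DMSO wells for no effect and unstimulated DMSO wells for full effect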
KKLEB cytotox: CF airway cell cytotoxicity counter-screen; activity change (cytotoxicity), % at 5 µM; hit rate 0.36% among 360,000; AID 602141; KKLEB CF airway cells viability, ATPlite luminescence, overnight; hits give low values; cells stimulated with P. aeruginosa culture filtrate;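 active means corrected activity change at or below -50% at 5 µM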
Peg3 prom inh: inhibitors of Peg3 promoter. inhibition, % at 20 µM. hit rate 1.7% among 360,000. AID 588405. HeLa PEG-Prom luciferase reporter, luminescence, overnight;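 active means inhibition of at least 50% at 20 µM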
HIF-2a inh: blocks HIF-2a reporter activity | hit rate 0.72% among 360,000 | AID 624352 | inhibition, % at 18.8 µM | 786-0 RCC cells HIF-2a reporter, luciferase luminescence, overnight;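 active means inhibition of the luminescence signal of 40% or more relative to plate controls, in a single-dose primary screen at 18.75 µM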
Numbers without * were called inactive. Hits are enriched below; roughly 4.3% of the tested compounds scored in any of these assays.

For COc1cc2cc3c(N)c(C(=O)Nc4sc(C)c(C)c4C#N)sc3nc2cc1OC the results were TRPM1 prom inh 1.6, CHOP inhibitor 80.9*, CF NFkB inh 89.4*, KKLEB cytotox -99.5*, Peg3 prom inh 25.2 and HIF-2a inh -5.5.
Screening CCOC(=O)c1sc(NC(=S)NC(=O)c2ccccc2)c(C(=O)OCC)c1C returned TRPM1 prom inh 27.4, CHOP inhibitor 77.1*, CF NFkB inh 22.1, KKLEB cytotox -30.7, Peg3 prom inh 7.0 and HIF-2a inh 6.2.
Screening Cc1cccc(CCNCc2c(C(=O)O)c(C)n(-c3ccccc3)c2C)c1 returned TRPM1 prom inh -13.8, CF NFkB inh 12.6, KKLEB cytotox 0.4, Peg3 prom inh 1.6 and HIF-2a inh 6.9.
For C=C(C)COc1ccc(-c2nc(N)nc(C)c2Oc2ccccc2OC)c(O)c1 the results were TRPM1 prom inh 3.4, CHOP inhibitor 84.5*, CF NFkB inh 9.0, KKLEB cytotox -9.9, Peg3 prom inh -4.9 and HIF-2a inh 7.2.
`CCN1CCCC1CNC(=O)c1ccc2c(c1)NC(=O)/C(=C\c1ccc(C)cc1)S2` (stereo not given) gave TRPM1 prom inh 80.8*, CF NFkB inh 9.5, KKLEB cytotox -13.1, Peg3 prom inh 102.5* and HIF-2a inh -2.3.
`CC1CN(C(=O)CNC(=O)COc2ccccc2)CC(C)O1` (stereo not given) gave TRPM1 prom inh -8.8, CF NFkB inh -1.4, KKLEB cytotox -32.0, Peg3 prom inh -0.2 and HIF-2a inh 7.3.
Screening CN(Cc1ccc(F)cc1)S(=O)(=O)c1nnc(NC(=O)c2ccccc2)s1 returned TRPM1 prom inh -0.5, CF NFkB inh 14.9, KKLEB cytotox -3.4, Peg3 prom inh 15.0 and HIF-2a inh -3.4.
CC(=C/c1ccc(C(C)C)cc1)/C=N/NC(=O)CSc1ccccn1 was read as TRPM1 prom inh -44.7, CHOP inhibitor 92.2*, CF NFkB inh 5.3, KKLEB cytotox 16.4, Peg3 prom inh -248.3 and HIF-2a inh -135.3.
Screening Cc1ccc(-c2noc(CCCC(=O)Nc3cccnc3)n2)cc1 returned TRPM1 prom inh 33.6, CHOP inhibitor 78.3*, CF NFkB inh 8.7, KKLEB cytotox -7.5, Peg3 prom inh -25.0 and HIF-2a inh -13.4.
Screening N#Cc1nc(-c2ccc(OCc3ccc(Cl)cc3)cc2)oc1N1CCOCC1 returned TRPM1 prom inh 22.3, CHOP inhibitor -1.8, CF NFkB inh -5.1, KKLEB cytotox -7.3, Peg3 prom inh 56.0* and HIF-2a inh -47.6.
`COc1cccc(CN2CC(C(=O)NCCc3ccc(C)o3)CCC2=O)c1` (stereo not given) gave TRPM1 prom inh 2.7, CF NFkB inh -2.3, KKLEB cytotox -9.6, Peg3 prom inh 8.3 and HIF-2a inh 11.3.
Screening CC(C)(C)c1ccccc1NC(=O)Nc1nc(C(N)c2ccccc2Cl)cs1 (stereo not given) returned CF NFkB inh 11.6, KKLEB cytotox -19.0, Peg3 prom inh -3.6 and HIF-2a inh 3.3.
`CN(C)CCCNc1ncnc2c1cnn2Cc1ccccc1Cl` gave TRPM1 prom inh 9.9, CF NFkB inh 13.4, KKLEB cytotox -25.5, Peg3 prom inh 9.8 and HIF-2a inh 6.1.
`COc1ccc(Cn2c(=S)[nH]c3cc(OC)c(OC)cc3c2=O)cc1` gave TRPM1 prom inh 14.0, CHOP inhibitor 83.3*, CF NFkB inh 14.1, KKLEB cytotox -6.4, Peg3 prom inh 20.6 and HIF-2a inh -29.9.
Screening CCOC(=O)c1cc(-c2ccccc2)n(CC(=O)Nc2cc(OC)cc(OC)c2)c1C returned TRPM1 prom inh 8.3, CHOP inhibitor 23.9, CF NFkB inh 9.9, KKLEB cytotox 9.6, Peg3 prom inh 18.0 and HIF-2a inh 31.6.
Screening CN(C)c1ccc2nc3ccc(=[N+](C)C)cc-3sc2c1 returned TRPM1 prom inh 73.1*, CHOP inhibitor 42.2, CF NFkB inh 79.2*, KKLEB cytotox -5.0, Peg3 prom inh -109.7 and HIF-2a inh -160.6.
`CCOC(=O)c1ccc(N2C(=O)c3n[nH]c(-c4ccco4)c3C2c2cccc([N+](=O)[O-])c2)cc1` (stereo not given) gave TRPM1 prom inh 7.9, CHOP inhibitor 70.8*, CF NFkB inh -0.4, KKLEB cytotox 13.6, Peg3 prom inh 25.8 and HIF-2a inh 27.0.
For COc1ccccc1N(CC(=O)Nc1ccccc1C)S(C)(=O)=O the results were TRPM1 prom inh 3.2, CHOP inhibitor 5.6, CF NFkB inh -13.9, KKLEB cytotox 2.4, Peg3 prom inh 15.0 and HIF-2a inh 1.2.
